Consider eight molecules from PubChem BioAssay (NCI).

The panel holds about 83,000 compounds, 20% with a hit somewhere; the sample as a whole holds those more often.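 Percent growth is the endpoint: 0 to 100 indicates growth inhibition (40 means 60% inhibition), 0 means no net growth, and negative values indicate cell death.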 Values without a mark were called inactive. The source made the active and inactive calls. How the source made its calls: active means growth percent below 10; inactive means the rest.

Holding throughout (test): NCI-60 one-dose screen, 48 h (100 = growth as untreated, 0 = no growth, -100 = all killed)
Holding throughout (settings): 10 µM unless noted

The test system of test [1] is HCT-15 colon.
In test [2] the test system is HT29 colon.
Test [3] has as its system SNB-75 CNS.
In test [4] the test system is SNB-19 CNS.
Test [5] deals with U251 CNS.
The test system of test [6] is PC-3 prostate.
Test [7] relates to SK-MEL-5 melanoma.
In test [8] the test system is UACC-62 melanoma.
The subject of test [9] is LOX IMVI melanoma.
Test [10] deals with SK-MEL-28 melanoma.
Test [11] has as its system SK-MEL-2 melanoma.
The test system of test [12] is EKVX NSCLC.
For test [13], the system named is SN12C renal.
The subject of test [14] is UO-31 renal.
Test [15] concerns TK-10 renal.
For test [16], the system named is ACHN renal.
Test [17] deals with CAKI-1 renal.
The test system of test [18] is A498 renal.
The subject of test [19] is CCRF-CEM leukemia.
Test [20] deals with MOLT-4 leukemia.

For the molecule `CN1CCN(c2ccc3nc(-c4cc(C(C)(C)C)c(O)c(C(C)(C)C)c4)[nH]c3c2)CC1`, the growth in [1] was -35.3% (active); in [2], 6.14% (active); in test [3] it was 58.8%; in test [4], 73.6%; in [5], 16.5%; in test [6], 58.7%. Moreover, the growth in [7] is 74.9%; in test [8], 63.5%; in [9] it was -37.3% (active); in [10] it was 57%; in test [11], 82.5%; in test [12], 86.4%. For the same molecule, the growth in test [13] is 88.2%; in [14], 61.3%; in [15], 90.5%; in test [16] it was 87.3%; in [17], 68.6%; in test [18] it was 90.5%. Moreover, the growth in [19] is 14.5%; in test [20], 39.6%.
With `COc1ccc(-c2nc(SC)nc(N3CCOCC3)c2C#N)cc1`, the growth in test [1] is 93.9%; in test [2], 92.3%; in [3] it was 60.5%; in test [4], 96.7%; in test [5], 91.1%; in test [6], 81.1%. Besides, the growth in test [7] was 98.4%; in test [8] it was 83.5%; in test [9], 96.1%; in test [10] it was 106%; in test [11], 101%; in [12], 97.7%. In addition, the growth was 96.5% in test [13]; 67.4% in test [14]; 97.5% in [15]; 94.3% in [16]; 81.4% in test [17]; 63.1% in test [18]. Moreover, the growth in [19] is 88.7%; in test [20], 87.6%.
Take `COc1ccccc1-c1c(-c2ccc(Cl)cc2)c2cc3c(cc2[nH]c1=O)OCCO3`: the growth in test [1] was 73.5%; in test [2], 69.6%; in test [3], 88.6%; in [4] it was 94.9%; in [5], 75.3%; in test [6] it was 41.5%. In addition, the growth was 63.8% in test [7]; 71% in [8]; 73.9% in [9]; 90.4% in test [10]; 80.5% in test [11]; 53.6% in [12]. Further, the growth in test [13] was 85.4%; in test [14], 61.9%; in test [15], 86%; in test [16], 70.5%; in [17] it was 54.9%; in [18] it was 86.8%. The growth is 41.7% in test [19] and 3.15% (active) in [20].
In the case of `Cc1ccc(C2CC(c3cccc(Nc4ccncc4)c3)=NN2c2ccc(Cl)cc2)cc1` (stereo unspecified), the growth is -88.2% (active) in test [1]; -58% (active) in [2]; -89.9% (active) in test [3]; -90.2% (active) in [4]; -52.2% (active) in [5]; -83.4% (active) in test [6]. For the same molecule, the growth in test [7] is -93% (active); in test [8], -98.3% (active); in test [9], -96.5% (active); in test [10], -97.7% (active); in [11], -74.8% (active); in test [12], -85.1% (active). For the same molecule, the growth was -95.8% (active) in test [13]; -99.4% (active) in test [14]; -80.9% (active) in test [15]; -100% (active) in test [16]; -94.7% (active) in [17]; -93.8% (active) in test [18]. Also, the values for the growth in test [19] and in [20] were -30.8% (active) and -32.8% (active), respectively.
`COc1ccc(/C=C/C(=O)c2ccc(OC)c(OC)c2)cc1O`: the growth in test [1] is 56.5%; in [2] it was 63.8%; in test [3], 86.1%; in [4], 82.1%; in [5], 25.4%; in [6], 82.4%. Further, the growth in test [7] was 77.2%; in test [8] it was 87.1%; in test [9], 65.5%; in test [10] it was 101%; in test [11], 99.9%; in test [12], 87.4%. The growth in test [13] was 73.8%; in [14], 63.9%; in test [15], 83.8%; in [16], 86%; in test [17], 62.9%; in [19], 62.5%.
As for `COc1ccc(Nn2c(SCC(=O)Nc3nc(-c4ccc(Cl)cc4)cs3)nc(C)c2C)cc1`, the growth is 59.8% in [1]; 30.1% in test [2]; 45.8% in test [3]; 79.2% in [4]; 43.5% in [5]; 35.7% in [6]. For the same molecule, the growth in test [7] was -21.5% (active); in [8], 49.5%; in test [9] it was 38.9%; in test [10], 86.8%; in test [11], 90.5%; in test [12] it was 41.9%. The growth in [13] was 67.2%; in test [14] it was 39.4%; in test [15], 68.5%; in test [16] it was 52%; in test [17], 34.4%; in test [18], 69.5%. For the same molecule, the growth in [20] was 36.1%.
Take `COc1cc2nc(-c3ccc(-c4nn[nH]n4)cc3)[nH]c(=O)c2cc1OC`: the growth in test [1] is 106%; in test [2] it was 110%; in test [3] it was 106%; in [4], 94.3%; in test [5], 105%; in test [6], 131%. Further, the growth is 102% in test [7]; 105% in test [8]; 97.3% in [9]; 128% in test [10]; 122% in test [11]; 108% in [12]. For the same molecule, the growth in test [13] is 140%; in [14], 86.3%; in test [15], 246%; in [16], 111%; in [17], -1.66% (active); in test [18], 147%. Besides, the growth in [19] is 114%; in [20] it was 95.5%.
Turning to `O=C1Nc2c(ccc(Cl)c2Cl)/C1=C/c1ccc(O)cc1`, the growth in [1] was 90.8%; in [2] it was 94.7%; in test [3], 56.7%; in test [4] it was 68.8%; in [5], 83.8%; in [6], 98.1%. For the same molecule, the growth in [7] was 87.1%; in test [8], 76.7%; in [9], 63.7%; in test [10], 123%; in [11], 108%; in test [12] it was 62.1%. Further, the growth is 97.4% in test [13]; 61.8% in [14]; 101% in test [15]; 87.6% in test [16]; 59.7% in test [17]; 115% in test [18]. Also, in test [20], the growth was 77.3%.
